# Source: article PMC11062922 (Nature Chemical Biology, 2023)
# Where two headings read alike, the source gives them in different places.
# What was measured:
# Parameters in all cases: species or system human, MV4-11 + K-562 + COLO205 + SK-N-BE2 + OVCAR-8
# CDK5 = details: read-out: apparent Kd; compound concentrations: 100 nM and 1000 nM (sheet 'Samples'), CATDS: 3.4142296648309298E-2; n = 1
# RIPK2 = details: read-out: apparent Kd, n = 1
# TGFBR2 = details: read-out: apparent Kd, n = 1
# CSK = details: read-out: apparent Kd, n = 1
# EPHB3 = details: read-out: apparent Kd, n = 1
# EPHA1 = details: read-out: apparent Kd, n = 1
# AXL = details: read-out: apparent Kd, n = 1
# CDC42BPG = details: read-out: apparent Kd; compound concentrations:100 nM and 1000 nM (sheet 'Samples'); n = 1
# LYN = details: read-out: apparent Kd, n = 1
# PRKG1 = details: read-out: apparent Kd; compound concentrations:100 nM and 1000 nM (sheet 'Samples'); n = 1
# ULK1 = details: read-out: apparent Kd, n = 1
# TTK = details: read-out: apparent Kd; compound concentrations:100 nM and 1000 nM (sheet 'Samples'); n = 1
# ROCK1 = details: read-out: apparent Kd; compound concentrations: 100 nM and 1000 nM (sheet 'Samples'), CATDS: 8.4465602866789904E-2; n = 1
# PIK3CG = details: read-out: apparent Kd; compound concentrations: 100 nM and 1000 nM (sheet 'Samples'), CATDS: 8.5012457956318496E-3; n = 1
# [1] = compound concentrations:100 nM and 1000 nM (sheet 'Samples')
structure (smiles),measurement,setting,value
Cc1ccc(Nc2ccnc(Nc3ccc4c(c3)CS(=O)(=O)C4)n2)cc1O.Cl [GW579362A],potency estimated from few doses,CDK5,844 nM
same,potency estimated from few doses,"RIPK2; compound concentrations: 100 nM and 1000 nM (sheet 'Samples'), CATDS: 5.8804795040806997E-2",261 nM
same,potency estimated from few doses,"TGFBR2; compound concentrations: 100 nM and 1000 nM (sheet 'Samples'), CATDS: 0.33092190258733201",13.2 nM
CC(C)N1CCC(n2cnc(-c3ccc(F)cc3)c2-c2ccnc(N)n2)CC1 [SB-223132],potency estimated from few doses,CSK; [1],898 nM
same,potency estimated from few doses,EPHB3; [1],1410 nM
same,potency estimated from few doses,RIPK2; [1],559 nM
Cl.Nc1c(C(=O)c2cccc(C#CCN3CCCCC3)c2)cnn1-c1ccc(F)cc1 [RO1154461-001],potency estimated from few doses,"CSK; compound concentrations: 100 nM and 1000 nM (sheet 'Samples'), CATDS: 1.25977312115917E-2",877 nM
same,potency estimated from few doses,"EPHA1; compound concentrations: 100 nM and 1000 nM (sheet 'Samples'), CATDS: 1.62394808146854E-2",463 nM
same,potency estimated from few doses,"EPHB3; compound concentrations: 100 nM and 1000 nM (sheet 'Samples'), CATDS: 1.0883176780773701E-2",1390 nM
same,potency estimated from few doses,"RIPK2; compound concentrations: 100 nM and 1000 nM (sheet 'Samples'), CATDS: 1.2186963927709901E-2",966 nM
Cc1cccc(-c2nc(Nc3ccncc3)c3sccc3n2)n1 [GW869641X],potency estimated from few doses,RIPK2; [1],722 nM
same,potency estimated from few doses,TGFBR2; [1],363 nM
NCCNS(=O)(=O)c1ccc(-c2ccnc3[nH]ccc23)cc1 [GSK977617A],potency estimated from few doses,AXL; [1],1330 nM
same,potency estimated from few doses,CDC42BPG,442 nM
same,potency estimated from few doses,CSK; [1],757 nM
same,potency estimated from few doses,EPHA1; [1],723 nM
same,potency estimated from few doses,EPHB3; [1],1780 nM
same,potency estimated from few doses,LYN; [1],936 nM
same,potency estimated from few doses,PRKG1,621 nM
same,potency estimated from few doses,RIPK2; [1],974 nM
same,potency estimated from few doses,ULK1; [1],718 nM
CNC(=O)c1ccccc1Nc1nc(Nc2ccc(N3CCOCC3)cc2)ncc1Cl.Cl [GSK1576028A],potency estimated from few doses,AXL; [1],732 nM
same,potency estimated from few doses,LYN; [1],1010 nM
same,potency estimated from few doses,TTK,2100 nM
same,potency estimated from few doses,ULK1; [1],1420 nM
CCn1c(-c2nonc2N)nc2c(C#CCN)ncc(OCCCN)c21.O=C(O)C(F)(F)F [GSK561866B],potency estimated from few doses,ROCK1,1010 nM
O=C1N=C(NCCc2ccc(Cl)cc2)S/C1=C\c1ccc2ncccc2c1 [RO4498479-000],potency estimated from few doses,"AXL; compound concentrations: 100 nM and 1000 nM (sheet 'Samples'), CATDS: 1.04698651204191E-2",500 nM
same,potency estimated from few doses,"CSK; compound concentrations: 100 nM and 1000 nM (sheet 'Samples'), CATDS: 1.24616497834408E-2",349 nM
same,potency estimated from few doses,"EPHA1; compound concentrations: 100 nM and 1000 nM (sheet 'Samples'), CATDS: 1.45728088711572E-2",262 nM
same,potency estimated from few doses,"EPHB3; compound concentrations: 100 nM and 1000 nM (sheet 'Samples'), CATDS: 7.7760925850710602E-3",1110 nM
same,potency estimated from few doses,"LYN; compound concentrations: 100 nM and 1000 nM (sheet 'Samples'), CATDS: 9.5944426584782493E-3",613 nM
same,potency estimated from few doses,PIK3CG,843 nM
same,potency estimated from few doses,"RIPK2; compound concentrations: 100 nM and 1000 nM (sheet 'Samples'), CATDS: 1.0901360132345101E-2",458 nM
same,potency estimated from few doses,"ULK1; compound concentrations: 100 nM and 1000 nM (sheet 'Samples'), CATDS: 1.00048929217101E-2",555 nM
